Several values for one entry are separate records, joined by “and”; a condition that tells them apart may be missing. Identical values can stand only once. The campaign covered roughly 290,000 compounds. About 3,000 (1%) were called active. Shown is part of a subset that was picked to be rich in actives. A number with no mark means an inactive call. Rule as the data show it: active = inhibition mostly above about 36% (no sharp cut-off); inactive = mostly below about 34%.

The nature of this experiment: NOD1 signaling inhibitors, primary screen, cell-based, luminescence, uHTS (AID 1578).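 Also: HEK-293T reporter cells stimulated with the NOD1 agonist gamma-tri-DAP.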 As to conditions: NOD1-driven NF-kB luciferase reporter cells, at 4 µM, stronger effect = higher value. (In general: In a reporter assay the amount or activity of a reporter protein is the signal.)
As for `CCCCCCc1nc2ccccc2c(=O)n1NC(=O)c1c(O)c2cccc3c2n(c1=O)CCC3`, the inhibition (as a rule, the drop in the measured response relative to a control, in per cent) is 46.9%. In the case of `COC(=O)c1ccccc1NC(=O)Cn1cnc2cc(C)c(C)cc21`, the inhibition is -3.9%. The result for `O=C(c1ccc(S(=O)(=O)N2CCCC2)cc1)N(Cc1ccco1)C1CCS(=O)(=O)C1` (centres undefined) reads -10.9%; that for `COc1ccc(C(=O)O/N=C2\CCCc3nonc32)cc1`, -0.9%; that for `OCCNc1ncnc2ccc(Br)cc12`, 46.1%. The result for `COc1ccc(CCNC(=O)c2ccc(-c3ccc([N+](=O)[O-])cc3)o2)cc1OC` reads 38.5%; that for `Cc1ccc(-c2noc(C3CCCCC3)n2)cc1`, -58.2%; that for `O=C(NC(CO)c1ccccc1)c1ccco1` (centres undefined), 3%.

Turning to `O=C(O)c1cccc(N2C(=O)/C(=C/c3ccc([N+](=O)[O-])cc3)C=C2c2ccccc2)c1`, the inhibition was 55.4% (active). As to `CCN1C(=NCc2ccc(OC)cc2)N[C@@H](c2ccccc2)C(C(=O)OC)=C1C`, the inhibition was -15.5%.

On to `Oc1ccc(Nc2ncnc3scc(-c4ccccc4)c23)cc1`, for which the inhibition was 83.6% (active). As to `O=C1N/C(=N/S(=O)(=O)c2ccccc2)S/C1=C/c1cccnc1`, the inhibition is -12.1%. Turning to `CCn1cc([N+](=O)[O-])c(C(=O)Nc2nc(-c3ccc(C)cc3)c(C)s2)n1`, the inhibition was 2.6%.

For `COc1ccc([N+](=O)[O-])cc1NC(=S)Nc1ccccc1`, the inhibition is 4.9%. With `C=CCNc1sc(C(=O)c2ccccc2)c(N)c1-c1nc2ccccc2s1`, the inhibition was -19.4%. Turning to `O=[N+]([O-])c1cc(Cl)cc(/C=N/Nc2nc3ccccc3s2)c1O`, the inhibition is 1.6%. With `CCCNC(=O)c1onc(CSc2cccc(OC)c2)c1C(=O)NCCC`, the inhibition is -4%. Take `O=C(Cn1c(=O)c2cccn2c2ccccc21)Nc1ccc(F)cc1F`: the inhibition was -12.1%. In the case of `Cc1cc(C(=O)NC2CCCCC2C)c2ccccc2n1` (centres undefined), the inhibition is 1.8%.

Turning to `CCOC(=O)Cn1cc(/C=N/NC(=O)c2cc3ccccc3o2)c2ccccc21`, the inhibition was 35.8% (active). With `CC(C)(C)c1ccc(NC(=O)N2CCCN(c3ccc([N+](=O)[O-])cn3)CC2)cc1`, the inhibition is 0.9%. With `NC(=O)CC(NC(=O)Cc1ccc(Cl)cc1)c1ccc(NC2CCCCC2)c([N+](=O)[O-])c1` (centres undefined), the inhibition was -4.6%. Regarding `O=c1cc(CNC2CCCCC2)c2ccccc2[nH]1`, the inhibition was 11.2%. Take `C/C(=N\NC(=O)C1(C)CC1(Br)Br)c1cccc(NC(=O)c2ccc(C)o2)c1` (centres undefined): the inhibition is 89.8% (active). For `Cc1ccc(C2C(C=Nc3c(C)n(C)n(-c4ccccc4)c3=O)=C(c3ccccc3)Oc3ccccc32)cc1` (centres undefined), the inhibition is 29.1%.

Regarding `Cc1nn(C)cc1CN(C)Cc1c(C(=O)N(C)Cc2ccccc2)nc2ccccn12`, the inhibition was -20.3%. Regarding `O=C1Nc2cc(Cl)c(Cl)cc2N(O)N1c1ccc(Cl)cc1`, the inhibition is 11.5%. In the case of `COCCn1c(C)cc(C2=NNC(=Nc3ccccc3)SC2)c1C`, the inhibition was -63.4%. As for `CCOC(=O)C1=C(O)c2ccccc2C(=O)/C1=C\c1ccc(CC)cc1`, the inhibition is 15.2%.

`CCN1CCN(Cc2ccc(NC(=O)c3ccc(C)c(NC(=O)c4cccc5[nH]ccc45)c3)cc2C(F)(F)F)CC1`: the inhibition was -0.1%. On to `Cc1onc(-c2c(Cl)cccc2Cl)c1C(=O)N/N=C(\N)COc1ccc(Cl)cc1`, for which the inhibition is 71.9% (active). The result for `CC(NC(=O)Cn1nc(C(=O)O)c2ccccc2c1=O)C12CC3CC(CC(C3)C1)C2` (centres undefined) reads -19.8%. Turning to `CCOc1cc(Br)cc(/C=C2\SC(=Nc3ccccc3)NC2=O)c1O`, the inhibition is -86.1%. The result for `COc1ccc(CCC(=O)NC(C)C)cc1` reads -11.1%; that for `CC(=O)c1cccc(CN2CCN(C3CCCCC3)C(CCO)C2)c1` (centres undefined), -6.2%; that for `O=C(/C=C/c1ccccc1)NCCc1ccc2c(c1)OCCO2`, -27.8%. The result for `O=C(CSCC(=O)NC1CC1)Nc1ccc2ccccc2c1` reads -5.8%; that for `CC(=O)Nc1ccc(S(=O)(=O)NCc2ccc(C)cc2)cc1`, 2.4%; that for `N#CCS(=O)(=O)c1ccccc1`, -5.7%. The result for `CCCC1S/C(=N/N=C/c2ccc(OC)cc2)N(Cc2ccc(OC)cc2)C1=O` (centres undefined) reads 12.9%; that for `Cc1ccc2[nH]cc(C(=O)CCl)c2c1`, 107% (active).

On to `CC(=O)NNC(=O)c1ccncc1`, for which the inhibition is -26.4%. The result for `C(=C\c1ccncc1)/c1ccccc1` reads -7.3%. As to `CCOC(=O)C(C)n1nc(-c2ccccc2)c2ccccc2c1=O` (centres undefined), the inhibition was 36.3% (active). For the compound `Cc1cc(C2=NNC(=NCCc3ccccc3)SC2)c(C)n1CC1CCCO1` (centres undefined), the inhibition was -23%. With `O=C(CCl)Nc1cc2[nH]c(=O)[nH]c2cc1Br`, the inhibition is 72.1% (active). `CCCC(O)(CCC)C(=O)NN(C(=O)CCl)c1cccc(C)c1`: the inhibition is 75% (active). For the compound `CCCCCc1ccc(-c2ccc(/C=C/C(=O)O)cc2)nc1`, the inhibition is -27.7%.

On to `CCN1C(=O)c2ccccc2Sc2ccc(C(=O)NC(C)C)cc21`, for which the inhibition was 0.6%.

In the case of `Cc1cccc(NC(=S)N/N=C(\c2ccccc2)C(C)C)c1`, the inhibition is -62.9%. For the compound `O=C(Nc1nnc(CSCc2ccc(F)cc2)s1)c1ccc([N+](=O)[O-])cc1`, the inhibition is 1.6%.

For the compound `CC(NC(=O)CSc1ncn[nH]1)c1ccc(Cl)cc1Cl` (centres undefined), the inhibition was -18%.

Consider `N#C/C(=C(/O)COC(=O)c1ccc(O)cc1)c1nc2ccccc2[nH]1`, for which the inhibition was -5.6%. As to `Cc1cc(-c2ccc(C(C)C)c(S(=O)(=O)N3CCN(c4ccccc4)CC3)c2)on1`, the inhibition is 0%. Regarding `Cc1ccc(-n2nc(-c3ccccc3)cc2Nc2ccccc2N)cc1`, the inhibition was -9.6%. For the compound `CCOc1cccc(CNc2ccc(O)cc2)c1OCc1ccccc1Cl`, the inhibition is 39.2% (active). With `CCc1ccn2cc(-c3cc(-c4ccccc4)no3)nc2c1`, the inhibition is 45.6% (active). Regarding `O=C(NCCN1C(=O)S/C(=C\c2ccc(Cl)cc2)C1=O)c1ccc(F)c(S(=O)(=O)N2CCOCC2)c1`, the inhibition was -0.6%. Turning to `O=C(CSc1ccc2nnc(-c3ccncc3)n2n1)Nc1ccc2c(c1)OCCO2`, the inhibition was 9.6%. For the compound `COc1ccc(CCNc2oc(COc3ccccc3)nc2C#N)cc1`, the inhibition was -56.7%. Consider `O=C(Nc1cc(-c2ccccc2)[nH]n1)c1ccc(Cl)cc1`, for which the inhibition was 4.7% and -2.2%.

As for `c1ccc(Nc2nc(-c3cccs3)cs2)nc1`, the inhibition is -50.9%. `Cc1sc2nc(SCC(=O)N(C)Cc3ccccc3)n(-c3ccccc3)c(=O)c2c1C`: the inhibition was 3.3%. On to `O=C(CC1Sc2ccccc2NC1=O)OC(C(=O)NCCc1ccccc1)c1cccnc1` (centres undefined), for which the inhibition is 3.7%.

Take `O=C(Nc1cccc2[nH]ncc12)c1ccc(F)cc1`: the inhibition is -0.2%. As for `Cc1ccc(NC(=O)CC2SC(=NC3CCCCC3)NC2=O)cc1` (centres undefined), the inhibition was -23.2%. As to `CCc1ccccc1NC(=S)NCCSc1ccc(Cl)cc1`, the inhibition was -3.7%. For `O=C(CCN1CCN(Cc2ccccc2)CC1)Nc1ccccc1Cl`, the inhibition is -19.8%. As for `O=c1[nH]ncc2c3ccccc3n(Cc3ccccc3)c12`, the inhibition was 36.5%. As for `CC(=O)N/C(=C\c1ccc(F)cc1)C(=O)OCc1ccccc1`, the inhibition was -8%.

`O=C(Nc1nc(-c2ccccn2)cs1)c1ccc(Br)s1`: the inhibition was 32.1%. On to `Clc1cccc(-c2nc(-c3ccccn3)no2)c1`, for which the inhibition was -17.2%. Regarding `COc1ccc(OCCN2CCN(C(=O)c3ccc(OC)c(OC)c3)CC2)cc1`, the inhibition is -11.7%.

Regarding `COc1ccc2c(c1)C=C(CN1CCC(CO)(CCc3ccccc3)CC1)CO2`, the inhibition is -10%. Regarding `COc1ccc(Cn2cc3c(-c4ccc(F)cc4)nnc-3c3cc(OC)c(OC)cc32)cc1`, the inhibition is 10.1%.

On to `Cc1csc(=O)n1CC(=O)OCC(=O)Nc1cc(Cl)ccc1[N+](=O)[O-]`, for which the inhibition was -34.9%.

With `O=C(NC1CCCC1)c1cc(COc2ccc3ncccc3c2)on1`, the inhibition is 26.8%. Regarding `CN(C)C=NC(=O)c1cc(C(=O)c2ccc(Cl)cc2Cl)c[nH]1`, the inhibition was 59.7% (active). On to `Cc1nc(C)c(-c2csc(Nc3ccc(F)cc3)n2)s1`, for which the inhibition is 44.7% (active).

For `O=S(=O)(c1ccc2ccccc2c1)N(CC1CO1)c1ccccc1` (centres undefined), the inhibition was -30.1%. The result for `Oc1ccc(/C=C/c2ccc3ccccc3n2)cc1` reads 50.2% (active). Consider `Cc1ccc2[nH]c3c(c2c1)CCCC3NC(=O)CCl` (centres undefined), for which the inhibition was 70% (active).

In the case of `CC(=O)n1cc(CO)c2ccccc21`, the inhibition is -5.2%. Consider `O=C(CSc1ncn[nH]1)NCCCc1ccccc1`, for which the inhibition was -16.5%. `CCOC(=O)c1ccc2ncc(C(=O)OCC)c(Nc3ccc(N4CCOCC4)cc3)c2c1`: the inhibition is 107% (active). As for `Cc1nnc2sc(-c3ccc(-c4ccc(Cl)c(C(F)(F)F)c4)o3)nn12`, the inhibition is -9.3%.

As to `CC1CCCN(c2ncnc3c2cnn3-c2ccc(Cl)cc2)C1` (centres undefined), the inhibition is 73.3% (active). For the compound `Cc1ccc(-c2nnc(OCc3cccnc3)c3ccccc23)cc1`, the inhibition was -11.3%. For `COc1cccc(OCc2cc(C(=O)NCc3ccccn3)no2)c1`, the inhibition was -60.1%. As to `CC(=O)Nc1ccc(NC(=O)/C=C/c2cccc(C(F)(F)F)c2)cc1`, the inhibition was -14.7%. For the compound `CCCCN=C1NN=C(c2ccc3c(c2)OCCO3)CS1`, the inhibition was 14.8%. In the case of `Cn1ncc(Br)c1C(=O)N/N=C/c1cccc(OC2CSC2)c1`, the inhibition was 60.4% (active). With `COc1cccc(OCC(=O)Nc2ccncc2)c1`, the inhibition is -11.4%. For the compound `COc1ccc(OCC(=O)N/N=c2\oc3c(OC)cccc3cc2C(N)=O)cc1`, the inhibition was -30.3%.

Take `CSCC(=O)N1CCC(Oc2cccc(C(=O)NCc3ccccn3)c2)CC1`: the inhibition is -24%.

In the case of `COc1ccc(OC)c(C(=O)NC(CC(N)=O)c2ccc(N3CCC(N4CCCC4)CC3)c([N+](=O)[O-])c2)c1` (centres undefined), the inhibition was 5.4%. For the compound `CCOc1ccc(NC(=O)CN(C)C(=O)CSC(C)C(=O)Nc2cc(C)on2)cc1OCC` (centres undefined), the inhibition was 44.5% (active). Turning to `C(=N\Nc1ccccn1)/c1c[nH]c2ccccc12`, the inhibition is 10.9%.

Turning to `CCN(CC(=O)NCc1ccc(F)cc1)CC(=O)NC1CCCC1`, the inhibition is -35.5%. In the case of `O=C(CCN1CCN(Cc2ccccc2)CC1)NNC(=O)Cc1ccc(Cl)c(Cl)c1`, the inhibition is -1.2%.

In the case of `COc1ccc(CCNC(=O)CCS(=O)(=O)c2ccc3c(c2)oc(=O)n3C)cc1OC`, the inhibition was -25.6%. Turning to `CN(CCOCCOc1ccc(Cl)cc1Br)Cc1ccccc1`, the inhibition is -30.1%. The result for `O=C(Nc1ccccc1)Nc1ncc([N+](=O)[O-])s1` reads -0.5%. The result for `C=C1C(=O)C=C2CN(C(=O)c3ccccc3)[C@@](Cc3ccc(F)cc3)(C(=O)OC)[C@@H]12` reads 98.5% (active).

The record behind these values is PubChem BioAssay AID1578 (Sanford-Burnham Center for Chemical Genomics, 2009).
